Calls of active or inactive are those of the source. How the source made its calls: active means hit-call score of the fitted dose curve at least 0.9, where 1 is the maximum; inactive means score below 0.9.
Tests used:
Conditions in all cases: mRNA level, 48 h; actives raise or lower the signal
[1] = read-out: MYC, MYC (gene 4609); test: LTEA_HepaRG_MYC: Life Technologies and Expression Analysis (LTEA) Assay for MYC using HepaRG (AID 2283518)
In short: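 MYC transcript changes, up or down relative to 0.5% DMSO, from TaqMan qRT-PCR normalized to three housekeeping genes. Human HepaRG cultures received chemicals for 48 h at eight half-log concentrations up to 100 uM, in duplicate.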

[2] = read-out: matrix metalloproteinase-3 (MMP3), MMP3 (gene 4314); test: LTEA_HepaRG_MMP3: Life Technologies and Expression Analysis (LTEA) Assay for matrix metalloproteinase-3 (MMP3) using HepaRG (AID 2283519)
In short: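 qRT-PCR read-out of MMP3 mRNA (normalised to three housekeeping genes) in HepaRG liver cells after 48 h chemical exposure; 8-point half-log series, top 100 uM, 0.5% DMSO vehicle. Bidirectional curve fitting against DMSO baseline.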

[3] = read-out: Paternally Expressed 10 (PEG10), PEG10 (gene 23089); test: LTEA_HepaRG_PEG10: Life Technologies and Expression Analysis (LTEA) Assay for Paternally Expressed 10 (PEG10) using HepaRG (AID 2283520);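 on AC50: PEG10 transcript by qRT-PCR normalised to ACTB GAPDH and POLR2A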
In short: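 After 48 h exposure of differentiated HepaRG cells (0.5% DMSO vehicle, eight concentrations up to 100 uM, duplicates), PEG10 mRNA was measured by TaqMan qRT-PCR. Values were normalised to endogenous control genes and analysed bidirectionally against vehicle.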

[4] = read-out: Nuclear factor NF-kappa-B p105 subunit (Homo sapiens) (UniProt P19838); test: LTEA_HepaRG_NFKB1: Life Technologies and Expression Analysis (LTEA) Assay for Nuclear Factor Kappa B Subunit 1 (NFKB1) using HepaRG (AID 2283521)
In short: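 Differentiated human HepaRG cells were exposed for 48 h in serum-free induction medium to eight concentrations (top 100 uM, half-log steps, 0.5% DMSO), in duplicate. NFKB1 mRNA was measured by TaqMan qRT-PCR, normalized to ACTB/GAPDH/POLR2A, and fitted bidirectionally against DMSO.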

[5] = read-out: Protein phosphatase 2A (PPP2R4), PTPA (gene 5524); test: LTEA_HepaRG_PPP2R4: Life Technologies and Expression Analysis (LTEA) Assay for Protein phosphatase 2A (PPP2R4) using HepaRG (AID 2283522)
In short: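 Using HepaRG cultures maintained in 0.5% DMSO, chemicals are tested 48 h at up to 100 uM in duplicate. Induction or suppression of PPP2R4 mRNA, measured by qRT-PCR, is fitted bidirectionally against the vehicle baseline.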

[6] = read-out: Phosphatase and tensin (PTEN), PTEN (gene 5728); test: LTEA_HepaRG_PTEN: Life Technologies and Expression Analysis (LTEA) Assay for Phosphatase and tensin (PTEN) using HepaRG (AID 2283523)
In short: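 HepaRG, 48 h exposure, 8-pt half-log series from 100 uM top, 0.5% DMSO vehicle, duplicates. Readout: Fluidigm qRT-PCR of PTEN transcript; housekeeping normalization (ACTB, GAPDH, POLR2A). Gain or loss fitted relative to DMSO baseline.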

[7] = read-out: solute carrier (SLC22A1), SLC22A1 (gene 6580); test: LTEA_HepaRG_SLC22A1: Life Technologies and Expression Analysis (LTEA) Assay for solute carrier (SLC22A1) using HepaRG (AID 2283524)
In short: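 qRT-PCR readout (TaqMan, Fluidigm arrays) of SLC22A1 transcript, normalized to three housekeeping genes; bidirectional curve fit relative to 0.5% DMSO vehicle. Differentiated human HepaRG cells, 48 h chemical exposure, top concentration 100 uM, half-log steps, eight points.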

[8] = read-out: Pyruvate Dehydrogenase Kinase 4 (PDK4), PDK4 (gene 5166); test: LTEA_HepaRG_PDK4: Life Technologies and Expression Analysis (LTEA) Assay for Pyruvate Dehydrogenase Kinase 4 (PDK4) using HepaRG (AID 2283525)
In short: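 HepaRG (human liver line), 48 h chemical exposure, 8-pt half-log CRC top 100 uM, 0.5% DMSO vehicle, duplicates. Readout: TaqMan qRT-PCR of PDK4 mRNA, housekeeping-normalized; gain/loss fit relative to DMSO baseline.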

[9] = read-out: NAD(P)H dehydrogenase [quinone] 1 (NQO1), NQO1 (gene 1728); test: LTEA_HepaRG_NQO1: Life Technologies and Expression Analysis (LTEA) Assay for NAD(P)H dehydrogenase [quinone] 1 (NQO1) using HepaRG (AID 2283526)
In short: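 In this assay, gene expression is read by qRT-PCR after 48 h exposure of HepaRG cells to eight concentrations (max 100 uM, half-log) in 0.5% DMSO. Each chemical runs in duplicate, and activity is scored relative to vehicle.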

[10] = read-out: Nuclear factor erythroid 2-related factor 2 (Homo sapiens) (UniProt Q16236); test: LTEA_HepaRG_NFE2L2: Life Technologies and Expression Analysis (LTEA) Assay for Nuclear factor erythroid 2-related factor 2 (NFE2L2) Transcription Factor using HepaRG (AID 2283527)
In short: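 HepaRG, 48 h dosing, 8-pt half-log series from 100 uM in 0.5% DMSO, duplicates. Read-out: NFE2L2 mRNA by qRT-PCR (ACTB/GAPDH/POLR2A normalization). Bidirectional curve fit vs DMSO baseline.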

[11] = read-out: succinate dehydrogenase complex iron sulfur subunit B (SDHB), SDHB (gene 6390); test: LTEA_HepaRG_SDHB: Life Technologies and Expression Analysis (LTEA) Assay for succinate dehydrogenase complex iron sulfur subunit B (SDHB) using HepaRG (AID 2283528)
In short: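 HepaRG, 48 h exposure, 8-pt half-log series from 100 uM in 0.5% DMSO, duplicates. Readout: SDHB mRNA by Fluidigm qRT-PCR vs housekeeping genes; bidirectional fit relative to DMSO.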

[12] = read-out: solute carrier (SLCO1B1), SLCO1B1 (gene 10599); test: LTEA_HepaRG_SLCO1B1: Life Technologies and Expression Analysis (LTEA) Assay for solute carrier (SLCO1B1) using HepaRG (AID 2283530)
In short: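 SLCO1B1 transcript levels were quantified by TaqMan qRT-PCR using three housekeeping genes for normalization. This followed 48 h chemical exposure (100 uM top, half-log, 8 points, 0.5% DMSO) of HepaRG liver cells, with gain or loss fitted relative to DMSO.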

[13] = read-out: sulfotransferase 2A1 (SULT2A1), SULT2A1 (gene 6822); test: LTEA_HepaRG_SULT2A1: Life Technologies and Expression Analysis (LTEA) Assay for sulfotransferase 2A1 (SULT2A1) using HepaRG (AID 2283531)
In short: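 Expression change of SULT2A1, by qRT-PCR with three housekeeping-gene normalization, was scored bidirectionally versus DMSO. Cells: differentiated HepaRG, dosed in duplicate for 48 h across 8 points, highest 100 µM, half-log dilution, 0.5% DMSO.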

[14] = read-out: Transforming Growth Factor (TGFA), TGFA (gene 7039); test: LTEA_HepaRG_TGFA: Life Technologies and Expression Analysis (LTEA) Assay for Transforming Growth Factor (TGFA) using HepaRG (AID 2283532)
In short: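 qRT-PCR read-out of TGFA transcript, normalized to three housekeeping genes, fitted bidirectionally against 0.5% DMSO baseline. Human HepaRG cultures received chemicals for 48 h at eight half-log concentrations, top 100 uM.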

[15] = read-out: TIMP1, TIMP1 (gene 7076); test: LTEA_HepaRG_TIMP1: Life Technologies and Expression Analysis (LTEA) Assay for TIMP1 using HepaRG (AID 2283534)
In short: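 Bidirectional change in TIMP1 transcript versus 0.5% DMSO, measured by TaqMan qRT-PCR with three housekeeping genes for normalization. HepaRG human liver cells dosed 48 h in duplicate, top concentration 100 uM with half-log dilutions.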

[16] = read-out: Tumor necrosis factor receptor 1 (TNFRSF1A), TNFRSF1A (gene 7132); test: LTEA_HepaRG_TNFRSF1A: Life Technologies and Expression Analysis (LTEA) Assay for Tumor necrosis factor receptor 1 (TNFRSF1A) using HepaRG (AID 2283535)
In short: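 mRNA measured by qRT-PCR (TaqMan, Fluidigm arrays) against ACTB/GAPDH/POLR2A housekeepers after 48 h chemical exposure of HepaRG cells. Top concentration 100 uM, half-log 8-point series, duplicates; vehicle 0.5% DMSO, both fit directions.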

[17] = read-out: Thyroid Hormone Responsive (THRSP), THRSP (gene 7069); test: LTEA_HepaRG_THRSP: Life Technologies and Expression Analysis (LTEA) Assay for Thyroid Hormone Responsive (THRSP) using HepaRG (AID 2283536)
In short: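 qRT-PCR read-out (Fluidigm TaqMan), housekeeping-normalized (ACTB/GAPDH/POLR2A). HepaRG, 48 h chemical exposure, 8-pt half-log series from 100 uM in 0.5% DMSO, duplicates. Bidirectional curve fit vs 0.5% DMSO baseline.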

[18] = read-out: Cellular tumor antigen p53 (Homo sapiens) (UniProt P04637); test: LTEA_HepaRG_TP53: Life Technologies and Expression Analysis (LTEA) Assay for Tumor Protein P53 (TP53) using HepaRG (AID 2283537)
In short: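 HepaRG, 48 h exposure, top 100 uM, half-log 8-point, 0.5% DMSO vehicle, duplicates. Read: TP53 mRNA by TaqMan qRT-PCR, normalised to ACTB/GAPDH/POLR2A; bidirectional fit vs DMSO.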

[19] = read-out: Transforming Growth Factor (TGFB1), TGFB1 (gene 7040); test: LTEA_HepaRG_TGFB1: Life Technologies and Expression Analysis (LTEA) Assay for Transforming Growth Factor (TGFB1) Transporter using HepaRG (AID 2283533)
In short: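 TGFB1 transcript measured by qRT-PCR with normalisation to three housekeeping genes (ACTB, GAPDH, POLR2A); human HepaRG line treated in duplicate for 48 hr with an 8-point series topping at 100 uM, 0.5% DMSO vehicle, bidirectionally fitted.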

[20] = read-out: Signal transducer and activator of transcription 3 (Homo sapiens) (UniProt P40763); test: LTEA_HepaRG_STAT3: Life Technologies and Expression Analysis (LTEA) Assay for Signal transducer and activator of transcription (STAT3) using HepaRG (AID 2283529)
In short: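 HepaRG, 48 h exposure, 8-pt half-log series (top 100 uM), 0.5% DMSO vehicle, duplicates. Readout: STAT3 transcript by Fluidigm qRT-PCR, housekeeping-normalized; bidirectional fit vs DMSO baseline.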

Measured: AC50

Signal transducer and activator of transcription 3 (Homo sapiens), sequence (P40763 whole entry, looked up): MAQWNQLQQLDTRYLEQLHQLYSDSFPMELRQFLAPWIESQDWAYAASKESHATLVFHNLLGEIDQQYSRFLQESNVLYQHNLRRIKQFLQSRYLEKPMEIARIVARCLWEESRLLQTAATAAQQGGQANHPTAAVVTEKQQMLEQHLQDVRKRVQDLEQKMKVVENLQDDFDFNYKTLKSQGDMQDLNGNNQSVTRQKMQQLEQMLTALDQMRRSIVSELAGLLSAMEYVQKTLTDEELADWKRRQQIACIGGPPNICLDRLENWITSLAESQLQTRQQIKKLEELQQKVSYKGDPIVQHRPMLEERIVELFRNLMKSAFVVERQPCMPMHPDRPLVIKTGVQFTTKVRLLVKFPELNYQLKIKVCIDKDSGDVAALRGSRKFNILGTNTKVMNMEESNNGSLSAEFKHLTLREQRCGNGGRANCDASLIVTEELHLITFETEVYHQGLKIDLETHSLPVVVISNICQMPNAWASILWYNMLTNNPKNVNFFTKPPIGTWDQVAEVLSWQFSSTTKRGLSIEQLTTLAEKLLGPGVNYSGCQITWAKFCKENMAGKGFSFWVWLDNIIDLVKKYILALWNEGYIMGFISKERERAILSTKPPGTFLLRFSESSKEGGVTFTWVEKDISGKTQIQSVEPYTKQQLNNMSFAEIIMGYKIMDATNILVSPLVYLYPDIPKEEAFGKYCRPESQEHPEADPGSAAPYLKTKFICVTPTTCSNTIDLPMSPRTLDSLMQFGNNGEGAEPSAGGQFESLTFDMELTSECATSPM
Nuclear factor erythroid 2-related factor 2 (Homo sapiens), sequence (Q16236 whole entry, looked up): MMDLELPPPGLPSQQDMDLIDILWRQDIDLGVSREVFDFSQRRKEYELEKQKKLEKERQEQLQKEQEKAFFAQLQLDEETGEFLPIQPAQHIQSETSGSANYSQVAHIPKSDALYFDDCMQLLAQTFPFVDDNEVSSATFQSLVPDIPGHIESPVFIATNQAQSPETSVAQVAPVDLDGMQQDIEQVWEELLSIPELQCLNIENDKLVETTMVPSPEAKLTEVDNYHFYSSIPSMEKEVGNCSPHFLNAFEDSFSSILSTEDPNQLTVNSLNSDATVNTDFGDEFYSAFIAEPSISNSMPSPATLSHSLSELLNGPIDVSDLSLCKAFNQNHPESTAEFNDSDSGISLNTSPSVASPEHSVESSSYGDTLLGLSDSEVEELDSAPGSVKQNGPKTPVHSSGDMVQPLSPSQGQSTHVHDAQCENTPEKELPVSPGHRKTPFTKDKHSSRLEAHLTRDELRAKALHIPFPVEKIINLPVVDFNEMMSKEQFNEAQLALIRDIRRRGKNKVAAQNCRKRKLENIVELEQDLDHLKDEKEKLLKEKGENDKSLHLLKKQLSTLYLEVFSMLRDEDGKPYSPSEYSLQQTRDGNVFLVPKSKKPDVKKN
Nuclear factor NF-kappa-B p105 subunit (Homo sapiens), sequence (P19838 whole entry, looked up): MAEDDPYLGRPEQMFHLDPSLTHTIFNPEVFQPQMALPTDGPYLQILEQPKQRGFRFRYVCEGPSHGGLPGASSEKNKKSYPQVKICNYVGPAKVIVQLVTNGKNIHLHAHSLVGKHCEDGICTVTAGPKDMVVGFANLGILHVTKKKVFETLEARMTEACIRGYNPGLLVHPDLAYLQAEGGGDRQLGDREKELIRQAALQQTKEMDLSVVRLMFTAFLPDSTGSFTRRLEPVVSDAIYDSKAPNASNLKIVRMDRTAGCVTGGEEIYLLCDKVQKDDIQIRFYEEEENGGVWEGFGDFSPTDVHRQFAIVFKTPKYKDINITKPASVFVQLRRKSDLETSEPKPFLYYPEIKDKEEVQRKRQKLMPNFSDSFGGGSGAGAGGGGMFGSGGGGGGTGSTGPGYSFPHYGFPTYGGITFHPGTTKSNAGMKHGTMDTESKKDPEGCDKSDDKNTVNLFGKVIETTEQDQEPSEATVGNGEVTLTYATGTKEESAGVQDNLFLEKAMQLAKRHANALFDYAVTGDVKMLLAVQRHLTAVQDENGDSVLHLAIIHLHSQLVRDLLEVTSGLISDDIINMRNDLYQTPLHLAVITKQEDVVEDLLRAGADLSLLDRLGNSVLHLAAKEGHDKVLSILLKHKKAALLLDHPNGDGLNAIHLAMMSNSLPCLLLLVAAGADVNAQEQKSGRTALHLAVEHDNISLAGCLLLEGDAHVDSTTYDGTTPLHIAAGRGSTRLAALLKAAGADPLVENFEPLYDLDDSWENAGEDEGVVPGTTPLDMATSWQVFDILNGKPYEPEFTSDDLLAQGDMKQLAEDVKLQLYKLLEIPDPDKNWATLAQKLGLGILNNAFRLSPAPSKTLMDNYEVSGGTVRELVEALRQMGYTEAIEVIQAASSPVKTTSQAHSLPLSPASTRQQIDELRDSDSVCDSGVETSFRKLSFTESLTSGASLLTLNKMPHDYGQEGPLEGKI
Cellular tumor antigen p53 (Homo sapiens), sequence (P04637 whole entry, looked up): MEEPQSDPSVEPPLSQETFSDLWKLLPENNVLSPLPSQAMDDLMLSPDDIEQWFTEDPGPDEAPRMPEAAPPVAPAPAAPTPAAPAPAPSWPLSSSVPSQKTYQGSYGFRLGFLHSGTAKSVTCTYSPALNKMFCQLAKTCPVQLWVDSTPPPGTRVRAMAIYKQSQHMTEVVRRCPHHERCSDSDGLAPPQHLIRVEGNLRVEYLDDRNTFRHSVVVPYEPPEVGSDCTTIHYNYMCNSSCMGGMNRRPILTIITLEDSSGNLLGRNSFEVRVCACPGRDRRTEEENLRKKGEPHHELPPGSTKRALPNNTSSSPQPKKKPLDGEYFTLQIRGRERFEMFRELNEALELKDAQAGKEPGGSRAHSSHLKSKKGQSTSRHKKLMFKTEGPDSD

CN1CCN(c2ccccc2/C=C2\SCCN(c3ccc(Cl)c(Cl)c3)C2=O)CC1
active: [2] 87.1 µM | [3] 14 µM | [7] 93.8 µM | [9] 81.3 µM | [10] 79.5 µM | [13] 93.2 µM | [14] 96.2 µM | [16] 95.5 µM
not listed: [19] | [20]
inactive: all other assays above

O=C(OCCOCCOC(=O)c1ccccc1)c1ccccc1
not listed: [15] | [20]
inactive: all other assays above

CCCCCCCCCCCCN1CCCC1=O
not listed: [20]
inactive: all other assays above

Cc1cc(CCN2CCN(c3nsc4ccccc34)CC2)cc2c1NC(=O)CC2(C)C
active: [1] 87.1 µM | [7] 84.8 µM | [8] 4.39 µM | [10] 50 µM | [12] 77.5 µM | [13] 85.8 µM | [17] 82 µM | [18] 80.4 µM
not listed: [15] | [19]
inactive: all other assays above

CCC(=C(c1ccc(O)cc1)c1ccc(OCCN(C)C)cc1)c1ccccc1
active: [1] 77.7 µM | [7] 93.4 µM | [13] 85.5 µM | [19] 97.5 µM
not listed: [15] | [18] | [20]
inactive: all other assays above

O=C(O)c1ccccc1C(c1ccc(O)cc1)c1ccc(O)cc1
not listed: [18] | [19]
inactive: all other assays above

O=[N+]([O-])c1ccc(O)cc1
not listed: [15]
inactive: all other assays above

Reference: PubChem BioAssay (EPA / NIEHS)
